In the library only some 21% were active in any assay of this set; here they are far more common.
HCV inhibitor: HCV inhibition. Huh7.5.1 HCVcc-Cre infection, luciferase reporter, 44 h. Potency, µM (titrated, usually from 41.8 µM), hits mostly inhibitors. actives 3.4% (n = 340,000)
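Cells seeded at 1,000/well and cultured 4 h, then compounds added followed by HCVcc-Cre virus (~0.5 moi). After 44 h further culture, luciferase substrate was added, plates held 15 min at room temperature, and luminescence read for 15 sec.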
Pf growth 48h: inhibits P. falciparum growth in the first generation, 48 h; P. falciparum luciferase growth in erythrocytes, 48 h; Potency, µM (top dose mostly 28.7 µM), usual class: inhibitors; actives 5.9% (n = 310,000); AID 504832
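Cell-based growth assay: transgenic P. falciparum expressing firefly luciferase, cultured in red cells within RPMI 1640 containing 0.5% w/v Albumax, 24 mM bicarbonate and gentamycin. A drop in luciferase activity indicates inhibition.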
Pf growth 96h: P. falciparum growth inhibition at 96 hour, primary screen for plastid delayed-death inhibitors | P. falciparum luciferase reporter growth, 96 h | Potency, µM (top dose mostly 28.7 µM), actives largely listed as inhibitors | actives 6.9% (n = 320,000)
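Luminescence readout: decreased luciferase signal marks inhibited growth of reporter-expressing P. falciparum in infected red cells (2% hematocrit, 0.05% parasitemia final), exposed to compound two generations (96 h, 37 C, 5% CO2).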
HCMV inh: human cytomegalovirus inhibition; activity change, negative = inhibition, % at 57.5 µM; actives 4.5% (n = 410,000); AID 1259415; HFF cells, HCMV-luciferase reporter, 72 h; hits give low values; in the data active = activity change below about -60%; inconclusive = no clear call, values can overlap the other calls; inactive = above about -39%
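Two compound doses tested in HFFs infected with HCMV-luciferase, MOI 1 PFU/cell, 72 h at 37C. Lysate luminescence read with OneGlo; data normalized against buffer-only and 10uM Salinomycin inhibitor controls.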
Cycloheximide cs: counter-screen hit for Shiga toxin inhibitors, cycloheximide; actives 12% (n = 300,000); max response, %; cell reporter, cycloheximide protein synthesis inhibition counterscreen; in the data active = max response mostly above about 13%, no sharp cut-off; inactive = mostly below about 14%; note: read at 38.3 µM for the half of the compounds with a filed dose
Shiga toxin inh: inhibitors of Shiga toxin in Vero cells; Vero cells, Shiga toxin protein synthesis inhibition reporter; inhibition, % at 38.7 µM; actives 9.2% (n = 290,000); AID 2315; in the data active = inhibition mostly above about 28%, no sharp cut-off; inactive = mostly below about 43%
Numbers stand for hits; – = inactive; ? = inconclusive; · = not tested or not shown; + = active, no number; ! = a repeat was not active; [ ] = another dose, or the depositor's remark. Unless noted, calls come from the whole dose curve; as a rule, active = well fitted inhibition curve with a large enough effect; inconclusive = small, poorly fitted or top-dose-only effect, or another doubt; inactive = no such curve, though single readings can be large or run the other way.

SMILES | HCV inhibitor | Pf growth 48h | Pf growth 96h | HCMV inh | Cycloheximide cs | Shiga toxin inh
Cc1ccc(C(C)C)c(OCC(=O)OCC(=O)NC2CCS(=O)(=O)C2)c1 (stereo not drawn) | ? | – | – | – | · | ·
COc1ccc(N2CC(C(=O)Nc3nc4ccc(OC)cc4s3)CC2=O)cc1 (stereo not drawn) | – | – | – | – | – | –
CCOC(=O)c1c(C)[nH]c(C)c1S(=O)(=O)NCC(=O)NCc1cccc(Br)c1 | · | · | · | – | · | ·
CC(C)(C)NC(=O)COC(=O)CCC(=O)c1cccs1 | – | – | – | – | – | –
COCCn1c(SCC(=O)Nc2cccc(OC)c2)nnc1-c1ccccc1 | – | – | 2.3µM | – | – | –
COc1ccc(S(=O)(=O)NCC2CCCN(C(=O)c3cccnc3)C2)cc1 (stereo not drawn) | – | – | – | -60 | – | –
Cc1ccc(S(=O)(=O)NCCC(=O)Nc2ccc(S(=O)(=O)NC(C)C)cc2)cc1 | – | – | – | – | – | –
CC(C)n1cnc2c(oc3ccccc32)c1=O | – | – | – | – | 32 | 67
CC(C)CN(C(=O)CCNC(=O)c1ccccc1Cl)C1CCS(=O)(=O)C1 (stereo not drawn) | – | – | – | – | · | ·
COc1cccc(-n2ccnc2SCC(=O)Nc2ccccc2)c1 | – | – | – | – | – | –
COC(=O)CCCC1=CC2=C(c3ccccc3)C(=O)C(C)(OC(=O)C3CCCC3)C(=O)C2=CN1C1CCCCC1 (stereo not drawn) | ? | 10.4µM | ? | – | – | –
CN1CCN(C(=O)c2c(NC(=O)c3ccco3)sc3c2CCC(C(C)(C)C)C3)CC1 (stereo not drawn) | – | – | ? | – | – | –
O=C(CN(Cc1ccc(F)cc1)C(=O)CNS(=O)(=O)c1ccccc1)NCc1ccco1 | – | – | – | – | – | –
COc1ccc(/C=N/NC(=O)c2nn(-c3ccccc3)c(=O)c3c(N)scc23)cc1 | – | ? | ? | – | – | –
CCOC(=O)c1nc(NCc2ccccc2)sc1C | ? | – | – | – | 62.6 | 89.1
COc1ccc(-n2nc(C(=O)NCC(=O)Nc3cc(Cl)c(OC)cc3OC)c3ccccc3c2=O)cc1 | 31.6µM | ? | – | – | – | –
O=C(COc1ccc(Cl)cc1)N1CCN(c2ccc([N+](=O)[O-])c(N3CCCCC3)c2)CC1 | ? | ? | 10.4µM | – | – | –
O=C1c2ccccc2NC(c2cccc([N+](=O)[O-])c2)N1CCc1ccccc1 (stereo not drawn) | – | ? | ? | – | 44 | 74
COCCn1c(SC(C)C(=O)Nc2ncc(Cl)cc2Cl)nc2ccccc21 (stereo not drawn) | ? | ? | · | -69.7 | – | –
O=C(Cc1csc(Nc2nc(=S)[nH]c3ccccc23)n1)NCCCN1CCN(c2ccccc2F)CC1 | 4µM | – | ? | -98 | – | –
COc1cc(OC)c(NC(=O)N2CCc3cc(OC)c(OC)cc3C2CC(=O)O)cc1Cl (stereo not drawn) | · | · | · | – | · | ·
CCN1C(C(=O)c2ccccc2)=C(OC(=O)c2ccc(OC)cc2)c2ccccc2S1(=O)=O | · | · | · | -68 | · | ·
Cc1cn([C@H]2C[C@H](O)[C@@H](CNC/C=C/c3ccccc3[N+](=O)[O-])O2)c(=O)[nH]c1=O | · | · | · | – | · | ·
COc1ccc(NC(=S)N(CCCN2CCC(C)CC2)Cc2cccs2)cc1 | ? | – | 5.86µM | – | – | –
O=C(NCCc1cccs1)c1cccs1 | – | – | ? | – | 49.7 | 91.3
SMILES | HCV inhibitor | Pf growth 48h | Pf growth 96h | HCMV inh | Cycloheximide cs | Shiga toxin inh
COc1ccc(-c2cc(C(F)F)n3ncc(C(=O)Nc4c(C)n(C)n(-c5ccccc5)c4=O)c3n2)cc1 | – | ? | – | – | – | –
O=C(NCc1ccccc1)c1ccc(OC2CSC2)cc1 | – | – | – | – | 12 | –
C/C(=N/NC(=O)c1ccccn1)c1c[nH]c2ccccc12 | – | – | – | – | 56 | 92
CCN1CCN(c2cc(C)c3cc(NC(=O)c4ccc5c(c4)OCO5)ccc3n2)CC1 | ? | 3.3µM | – | – | – | –
COc1ccc(C2Nc3ccccc3C(=O)N2c2ccccc2)cc1Cn1cc([N+](=O)[O-])cn1 (stereo not drawn) | – | 13µM | 5.2µM | – | – | –
COc1cccc(NC(=O)/C=C/c2ccc([N+](=O)[O-])cc2)c1 | ? | – | – | – | 39.2 | 47.0
COc1ccc(Cc2nnc(NC(=O)c3ccccc3F)s2)cc1 | – | – | – | – | 19.6 | 85.5
COc1ccc(C2Nc3ccccc3C(=O)N2O)cc1OC (stereo not drawn) | ? | – | – | – | 20 | –
O=C1c2ccccc2CN2C(=O)c3ccccc3CN12 | · | – | 3.7µM! | – | – | –
Cc1ccc(NC(=O)CSc2nnc3ccc4ccccc4n23)cc1 | · | · | · | – | · | ·
COC(=O)c1c(C)oc(C)c1S(=O)(=O)NCc1ccco1 | – | – | – | – | – | –
CC(C)(C)n1nnnc1C(c1cccnc1)N(Cc1ccccc1)Cc1ccco1 (stereo not drawn) | – | 2.9µM | 1.9µM | – | – | –
Cc1ccc(NC(=S)N(CCCN2CCN(C)CC2)Cc2cccs2)cc1 | ? | ? | – | – | – | –
COc1ccccc1C(=O)Nc1ccncc1 | – | – | – | – | – | ·
CCCn1nnc(NC(=O)c2ccc(-c3ccccc3)cc2)n1 | ? | ? | ? | – | 21 | 100
CCc1ccc(NCc2cc3cc4c(cc3n(CC(=O)Nc3ccc(Cl)cc3)c2=O)OCO4)cc1 | · | · | · | – | · | ·
CCc1c(C)nc2c(C#N)c[nH]n2c1=O | – | – | 0.522µM | – | – | –
COc1cc(/C=C2/SC(=S)N(Cc3ccccc3)C2=O)ccc1OS(C)(=O)=O | ? | – | ? | -69 | – | –
O=C1CC(c2ccccc2Cl)=NN(c2ncnc3ccccc23)C1=O | – | – | – | – | 41 | 94
CCCC[C@H](NC(C)=O)C(=O)N[C@@H](CCC(=O)O)C(=O)N[C@@H](Cc1cnc[nH]1)C(=O)N[C@H](Cc1ccccc1)C(=O)N[C@@H](CCCN=C(N)N)C(=O)N[C@H](Cc1c[nH]c2ccccc12)C(=O)NCC(N)=O | · | · | · | · | – | –
Cc1ccccc1-c1nc(Cc2ccc(Cl)cc2)no1 | – | – | – | – | 25 | –
O=C(CCS(=O)(=O)c1ccc2c(c1)NC(=O)CO2)NCc1ccccc1 | – | – | 13.1µM | – | – | –
CN(C)c1nc(NCc2ccccc2)nc(N/N=C/c2cccc(Br)c2)n1 | ? | ? | – | ? | – | –
CN1/C(=C/C(=O)CSc2ccccc2C(=O)O)C(C)(C)c2ccccc21 | – | – | – | – | – | –
CCOC(=O)C1=c2/c(=C/c3ccncc3)c(N)c(C(=O)OC)n2C(=O)C(c2ccncc2)S1 (stereo not drawn) | – | – | –[5.75 µM] | ? | – | –
SMILES | HCV inhibitor | Pf growth 48h | Pf growth 96h | HCMV inh | Cycloheximide cs | Shiga toxin inh
O=C(CSc1ncc2c(n1)-c1ccccc1N(Cc1ccc(F)cc1)S2(=O)=O)c1ccc(Br)cc1 | · | · | · | – | · | ·
Cn1nc(-c2ccccc2F)c2cc(C(=O)NCc3cccc(Cl)c3)sc21 | · | · | · | – | · | ·
Cc1ccc(P(C)(=O)c2ccc(C)cc2)cc1 | – | · | ? | – | – | –
COc1ccc(-c2csc(NNC3=NCCCCC3)n2)cc1 | ? | 11.7µM | – | – | 29.5 | 26.1
COc1ccc(NC(C)=O)cc1NC(=O)CSc1nnc(-c2ccncc2)n1C | – | – | – | – | – | –
Cc1cccc(COC[C@H](CC(C)C)N2CCN(C(=O)c3ccc(C(C)(C)C)cc3)CCC2=O)c1 | · | · | · | – | · | ·
COc1ccc(C)c2sc(NC(=O)C3=COCCO3)nc12 | – | – | – | – | 12 | 27
COc1cc(C(=O)Nc2nccs2)c(Br)c(OC)c1OC | ? | – | – | – | – | –

Screening results: PubChem, National Center for Advancing Translational Sciences (NCATS)
